Compound activity deposited in PubChem BioAssay by several laboratories.
H9c2 protect – protects H9c2 cardiomyocytes from peroxide injury; H2O2 injury protection, ATPLite, 2 h; protection from H2O2 cell death, % at 20 µM; 0.63% of 360,000 active; AID 588492;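 active means compounds giving at least 50% protection of heart cells from peroxide-induced death in the single-dose screen, raw or plate-pattern-corrected value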;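 further: 0% = DMSO wells with peroxide and 100% = DMSO wells without peroxide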
PHOSPHO1 inh – PHOSPHO1 (human) inhibition; 1.1% of 290,000 active; Q8TCT1; recombinant PHOSPHO1, absorbance phosphatase assay; inhibition, % at 13.3 µM; in the data active means inhibition above about 60%
Target sequence (Q8TCT1 whole entry, looked up): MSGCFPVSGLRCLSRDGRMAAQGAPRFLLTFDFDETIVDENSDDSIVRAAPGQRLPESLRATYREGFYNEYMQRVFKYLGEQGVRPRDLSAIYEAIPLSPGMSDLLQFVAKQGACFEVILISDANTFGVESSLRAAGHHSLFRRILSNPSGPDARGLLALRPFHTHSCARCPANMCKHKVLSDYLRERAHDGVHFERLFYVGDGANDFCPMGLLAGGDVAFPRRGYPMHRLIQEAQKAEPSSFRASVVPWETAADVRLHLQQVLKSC
PfG6PD inh – PfG6PD (Plasmodium falciparum) enzyme inhibition | AID 504690 | inhibition, % at 20 µM | PfGluPho enzyme, NADPH resazurin-diaphorase fluorescence | 0.78% of 350,000 active;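 active means inhibition reaching at least a set limit at 20 µM in the primary screen, cut at about 59% in these data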;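 further: 0% = DMSO wells with substrate and 100% = DMSO wells lacking glucose-6-phosphate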
M18AAP inhibitor – blocks P. falciparum M18 aspartyl aminopeptidase; AID 1822; 1.2% of 290,000 active; inhibition, % at 7.35 µM; recombinant PfM18AAP, H-Glu-NHMec fluorogenic cleavage;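 active means inhibition above the campaign mean inhibition over all tested compounds plus 3 SD, cut at about 28% in these data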;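 further: 0% = plate median of test compound wells and 100% = 2 mM ZnCl2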
ALR H2O2 inh – blocks human ALR sulfhydryl oxidase activity; purified ALR, DTT oxidation, H2O2 HRP-luminol luminescence; 3.8% of 290,000 active; inhibition, % (no concentration beside the values); P55789;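 active means mean replicate inhibition above about 79%, with every replicate also reaching it, limit read from the data; inconclusive means only one of the two criteria met; inactive means mean below limit and not every replicate reaching it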
Target sequence (P55789 whole entry, looked up): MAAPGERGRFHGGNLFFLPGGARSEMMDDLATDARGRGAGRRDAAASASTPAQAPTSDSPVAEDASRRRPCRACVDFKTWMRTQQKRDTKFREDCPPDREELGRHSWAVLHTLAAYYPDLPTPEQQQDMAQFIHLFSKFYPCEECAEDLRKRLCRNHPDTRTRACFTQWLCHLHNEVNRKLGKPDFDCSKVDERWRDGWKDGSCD
* = called active by the depositor; ? = inconclusive; . = not tested or not shown. Most compounds without a hit are left out; they make up all but 5.6% or so of the library.

SMILES	H9c2 protect	PHOSPHO1 inh	PfG6PD inh	M18AAP inhibitor	ALR H2O2 inh
Cc1ccc(CNC(=O)CS(=O)(=O)Cc2nc(-c3ccc(C)cc3)oc2C)cc1	-10	14	-10	-8	3
O=C(OCCCN1CCOCC1)c1ccc(O)c(O)c1	7	-1	-22	44*	99*
COc1cc(CN2CCN(C(=O)c3ccccc3F)CC2)cc(OC)c1OC	4	19	-10	-2	-15
COc1ccc(/C=C(/C#N)C(=O)Nc2cccc([N+](=O)[O-])c2)cc1C(=O)O	-3	-63	-6	0	97*
CCc1cccc(NC(=O)CS(=O)Cc2nc(-c3ccc(C)cc3)oc2C)c1 (stereo not given)	-16	9	0	-7	99*
COc1cc(C2c3c(oc4ccccc4c3=O)C(=O)N2c2ccc(C)cn2)ccc1O (stereo not given)	63*	-40	19	4	24
CN(C)CCn1c2c(c(SCC(=O)Nc3cccc(C(F)(F)F)c3)nc1=O)CCCC2	10	.	4	.	98*
O=C1C=CC(=C(c2ccc(O)cc2)c2ccc(O)cc2)C=C1	16	.	4	.	99*
CCC(O)c1cnc(OCc2ccccc2)nc1OCc1ccccc1 (stereo not given)	-5	.	-1	.	.
N#Cc1ccccc1S(=O)(=O)N1CCN(C(=O)c2cc(=O)[nH]c3ccccc23)CC1	26	.	13	.	-3
CCN(C[C@H]1N[C@@](Cc2ccccc2)(C(=O)OC)[C@H]2C(=O)N(Cc3ccccc3)C(=O)[C@@H]12)S(=O)(=O)c1ccccc1	18	.	10	.	.
Cc1cccc(OCc2nnc(SCC(=O)c3c(N)n(C4CC4)c(=O)[nH]c3=O)o2)c1	-4	.	6	.	.
COc1ccccc1-c1cc2nc(-c3ccccc3)cc(N3CCN(C(=O)c4ccco4)CC3)n2n1	55*	.	25	.	.
Cc1cc(C)cc(C(=O)NCC(=O)OCC(=O)NCc2ccco2)c1	0	24	-8	31*	0
Cc1cc(C)c2nc(N3C(=O)C(O)=C(C(=O)c4ccco4)C3c3ccco3)sc2c1 (stereo not given)	0	35	32	26	98*
CCCC(=O)C1=C(c2ccccc2)C(C#N)(C#N)C(C#N)=C1N	25	1	14	8	99*
CN1C(=O)C(=O)/C(=C(/O)c2ccccc2)C1c1ccccc1 (stereo not given)	5	.	-3	1	2
COc1ccc(OC)c(S(=O)(=O)N2CCCC(C(=O)NC3CC3)C2)c1 (stereo not given)	0	.	4	.	.
CSc1ccccc1C(=O)OCC(=O)NC1CCCCCCC1	-7	.	-34	.	.
O=C(CNC(=O)c1ccc(F)cc1)N/N=C/c1cc(Br)ccc1OC(=O)/C=C/c1ccco1	80*	15	-16	2	.
CN(C)c1ccc(CN(C(=O)/C=C/c2ccco2)C2CCS(=O)(=O)C2)cc1 (stereo not given)	4	28	5	-8	86*
Cn1c(SCC(=O)NCc2ccco2)nnc1-c1ccccc1	22	3	-10	1	-3
CN(C)C(=O)CSc1ccc(S(=O)(=O)N2CCOCC2)cn1	1	.	-4	.	.
O=C(CCc1c[nH]c2ccccc12)N1CCN(c2ccc(O)cc2)CC1	-4	27	54	31*	-8
O=C(CN1C(=O)CCC1=O)NNc1ccc2ccccc2c1	-7	26	16	-7	98*
SMILES	H9c2 protect	PHOSPHO1 inh	PfG6PD inh	M18AAP inhibitor	ALR H2O2 inh
O=[N+]([O-])c1ccc2nc(CCCc3nc4ccc([N+](=O)[O-])cc4[nH]3)[nH]c2c1	6	45	3	3	0
COc1ccc(OC)c(NC(=O)COC(=O)c2c3c(nc4ccccc24)CCCC3)c1	56*	10	10	-7	-8
Cc1cccc(NC(=O)CSc2nc3sc(C)cc3c(=O)n2C)c1	-13	.	-8	.	.
CCOC(=O)c1c(NC(=O)/C=C/C(=O)O)sc(C)c1-c1ccc(C)c(C)c1	2	35	-16	9	98*
COc1cc(/C=N/NC(=O)C(=O)N2CCCCCC2)ccc1O	7	18	14	1	99*
COC(=O)COc1ccc2oc(=O)cc(-c3cc4cccc(OC)c4o3)c2c1	6	29	8	0	3
CC1CN(C(=O)CSc2nnc(C3CCCCC3)n2N)CC(C)O1 (stereo not given)	6	.	2	.	.
CCOc1ccccc1NC(=O)c1cccc(NC(=O)C(C)C)c1	-1	61*	0	1	-5
NC(Cc1ccc(C(F)(F)F)cc1)c1csc(Nc2ccc(C(=O)c3ccccc3)cc2)n1 (stereo not given)	-29	.	.	.	.
COCCn1nnnc1C(c1cc2cc(C)ccc2[nH]c1=O)N1CCCCCC1 (stereo not given)	4	92*	35	-1	-14
COc1ccc(-c2cnn3c4c(c(C)nc23)CCN4C(C)C)cc1OC	4	62*	1	-4	3
CCC(CC)NC(=O)c1cc(S(=O)(=O)N2CCCCC2)ccc1N1CCOCC1	6	.	4	.	-1
NC(=O)c1ccsc1NC(=O)COC(=O)COc1ccccc1F	0	-16	8	-7	78*
CCn1c(=O)n(CC)c2cc(N3CCCC3)c(NC(=O)c3ccccc3C)cc21	0	29	31	19	99*
Cc1ccc(F)cc1NC(=O)CN1C(=O)NC2(CCCc3ccccc32)C1=O (stereo not given)	-4	.	-9	.	1
O=C(c1cc(-c2ccc(Cl)cc2)on1)N1CCCCCC1	-2	28	19	-5	-5
COc1ccc(-c2[nH]ncc2CN(C)CCc2c(C)n[nH]c2C)c(F)c1	-1	67*	-10	-1	0
O=C(CCNc1ccccc1)c1cccc([N+](=O)[O-])c1	-6	23	4	-80	98*
CCN(CC)CC(=O)Nc1ccc(-c2nc3cc(NC(=O)CN(CC)CC)ccc3o2)cc1	3	-4	0	-11	-20
Nc1ccc(Nc2ccncc2)cc1	1	.	-1	.	.
COc1ccccc1C(=O)Nc1ccc(N2CCN(Cc3ccccc3)CC2)cc1	12	13	-4	-3	1
O=C(NCCN1CCOCC1)c1ccc2c(c1)N(Cc1ccccc1)C(=O)CS2	2	24	-1	-17	-2
NC(=O)c1ccc(NC(=O)CSc2nnc(-c3cccnc3)n2Cc2ccco2)cc1	0	27	3	-18	97*
O=C(COc1ccccc1F)Nc1ccc2c(c1)OCCO2	-11	13	-18	0	0
COc1ccc(CNC(=S)N/N=C/c2ccc(O)c(OC)c2)cc1	-7	-12	-12	8	87*
CC(=O)c1ccc(NC(=O)[C@@H]2CCCN2C(=O)OC(C)(C)C)cc1	-5	48	-7	-1	4
C[N+]1(CCOS(=O)C23CC4CC(CC(C4)C2)C3)CCOCC1 (stereo not given)	2	81*	-5	0	-1
CCN(CC)C(=O)CSC(Nc1ccc(F)cc1)=C(C#N)C#N	-3	-3	1	13	99*
